Laboratory results reported in PubChem BioAssay (NCI).
About 79,000 compounds went through this panel and 15% of them were active in at least one assay; those are over-represented in the sample as a whole. Active and inactive are the calls of the source. No stated cut-off is given here; in the data, active means growth inhibition above about 70%; inactive means the rest.

Assay: NCI Yeast Anticancer Drug Screen. Data for the sgs1 mgt1 strain (AID 161);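 further: 0% = growth of cultures given vehicle only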
Settings: S. cerevisiae sgs1 mgt1 strain, active compounds read high
Protocol: Growth inhibition of yeast strains with defined genetic alterations is measured as a screen for potential anti-cancer activity. Selected strains with alterations in DNA damage repair or cell cycle control were exposed to compounds and growth inhibition was measured relative to vehicle treated controls. The strain used in this assay is sgs1 mgt1

[1] = at 5.0 µM (retest, dose inferred, filed as 0.5)
[2] = at 50.0 µM (retest, dose inferred, filed as 5.0)

Row | Compound | growth inhibition [1] | growth inhibition [2] | growth inhibition (at 50.0 µM)
1 | CN1CCc2ccccc2C1Cc1ccccc1NC(=O)c1sc2ccccc2c1Cl (configuration not stated) | -7% (inactive) | 99% (active) | 99% (active)
2 | O=C([O][Sn]([O]C(=O)c1ccccc1)([c]1ccccc1)[c]1ccccc1)c1ccccc1 | -11% (inactive) | 73% (active) | 56.4% (inactive)
3 | CCN(CC)C(=S)N/N=C(/C)c1cccc(/C(C)=N\NC(=S)N(CC)CC)n1 | -5% (inactive) | 91% (active) | 66.7% (inactive)
4 | N/C(=N\OC(=O)NC(Cl)=C(Cl)Cl)c1cc(C(F)(F)F)cc(C(F)(F)F)c1 | -1% (inactive) | 95% (active) | 89.4% (active)
5 | CN(C)Cc1cc(N=Nc2ccc(Cl)cc2)cc(CN(C)C)c1O | 1% (inactive) | 46% (inactive) | 95.2% (active)
6 | Cc1ccc(S(=O)(=O)NC(=O)NC2=NC(C)(C)N(c3ccc(Cl)c(Cl)c3)C(N)=N2)cc1 | 6% (inactive) | -6% (inactive) | 4.25% (inactive)
7 | c1ccc2c(c1)C(=NCCCN1CCCCCC1)c1cccn1-2 | 2% (inactive) | -7% (inactive) | 84.5% (active)
8 | O=C(CCCN1CCC(O)(c2ccc(Cl)cc2)CC1)c1ccc(F)cc1 | 60% (inactive) | 100% (active) | 91.4% (active)
9 | O=Cc1cccc2ccc3ccccc3c12 | -56% (inactive) | 73% (active) | 98.2% (active)
10 | O=[N+]([O-])c1cccc([N+](=O)[O-])c1S(=O)(=O)c1ccccc1 | 2% (inactive) | 33% (inactive) | 65.1% (inactive)
11 | COCCOC(=O)CCn1cc(F)c(=O)[nH]c1=O | 27% (inactive) | 82% (active) | 91.7% (active)
12 | O=C(Nc1ccccc1)C(=O)C(C(=O)c1ccccc1)C(c1ccccc1)c1ccccc1 (configuration not stated) | -5% (inactive) | 20% (inactive) | 29.4% (inactive)
13 | Cc1c(C2=C(Br)C(=O)N(C)C2=O)c(=O)n(C)c(=O)n1C | 0% (inactive) | 5% (inactive) | 58.6% (inactive)
14 | CC(C)/C(Cl)=N\OC(=O)Nc1cccc(Cl)c1 | -17% (inactive) | 83% (active) | 85.2% (active)
